Laboratory results published in PubChem BioAssay (NCATS).
A number with no mark means an inactive call. Inconclusive results are not listed. Calls of active or inactive are those of the source. Unless noted, calls come from the whole dose curve; as a rule, active = well fitted curve in the direction sought with a large enough effect; inconclusive = small, poorly fitted or top-dose-only effect, or another doubt; inactive = no such curve, though single readings can be large; an effect the other way counts as inactive or inconclusive.

Tests used:
[1] = qHTS Assay for Identification of Small Molecule Agonists for Thrombopoietin (TPO) Signaling Pathway (AID 917); conditions: TPO signaling pathway reporter cells, agonist qHTS, stimulated with TPO at its EC50; series mostly up to 38.5 µM; note: % is set by controls: 0 for no effect and ±100 for the full control effect
Summary of the method: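 IL-3-dependent murine pro-B Ba/F3 cells, stably transfected with human TPO receptor and GpIIb-promoter luciferase, are incubated 24 hrs at 37 C with test compound and 26 pM TPO; luciferase signal is read after 10 min at room temperature.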

[2] = target: Muscarinic acetylcholine receptor M1 (Rattus norvegicus) (UniProt P08482); assay: qHTS Assay for Antagonists of Acetylcholine Muscarinic M1 Receptor: Kinetic Measurement of Intracellular Calcium Response (AID 943); conditions: M1-expressing cells, kinetic intracellular calcium fluorescence; series mostly up to 35.3 µM;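 note: Fluo-4 calcium signal as peak divided by basal fluorescence over 4 min; nearly all actives have a fitted effect of over 75% in size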
Summary of the method: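 Intracellular calcium flux, recorded with Fluo-4 in a kinetic plate reader, served as signal; the response to carbachol at EC80 (100 nM final) was taken as maximal over minimal fluorescence after a 10 min compound pre-incubation in rat M1-CHO cells.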

[3] = target: Muscarinic acetylcholine receptor M1 (Rattus norvegicus) (UniProt P08482); assay: qHTS Assay for Antagonists of Acetylcholine Muscarinic M1 Receptor: Measurement of IP-One Response (AID 944); conditions: CHO-M1 cells, IP-One HTRF, antagonist mode; series mostly up to 46.1 µM; note: nearly all actives have a fitted effect of over 75% in size
Summary of the method: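 Steps: plate transfected CHO-M1 cells overnight; add test compound, 10 min; add carbachol (200 nM, EC80) in stimulation buffer with LiCl; incubate 30 min; add labelled IP1 tracer and anti-IP1 antibody in lysis buffer; read HTRF after 10 min.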

[4] = target: Pyruvate kinase (Leishmania mexicana) (UniProt Q27686); assay: qHTS Validation Assay for Inhibitors of Leishmania Mexicana Pyruvate Kinase (AID 945);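 note: 0% = DMSO only neutral control wells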; conditions: purified L. mexicana pyruvate kinase, enzyme activity, E451W mutant enzyme; series mostly up to 57.5 µM
Summary of the method: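 Eight-point qHTS titrations in triplicate, data normalized to DMSO neutral control. Reaction: 0.2 nM LmPYK E451W mutant, 0.5 mM PEP, 0.1 mM ADP, 7 mM MgCl2, pH 7.2, one hour at room temperature; luminescent ATP detection.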

[5] = Confirmation and Secondary Assay for Modulators of Hemoglobin Beta Chain Splicing at IVS2 654 locus (AID 910); conditions: HeLa EGFP-654 splicing reporter, GFP fluorescence, 48 h; series mostly up to 46.1 µM; note: % of control where 0% means no effect
Summary of the method: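 HeLa cells stably carrying EGFP interrupted by mutant beta-globin IVS2-654 intron (CMV-driven) were treated with compound for 2 days at 37C; corrected splicing was scored as total peak GFP intensity per well (488 nm excitation, 500-520 nm emission).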

[6] = Cell Viability - LYMP2-001 (AID 921); conditions: LYMP2-001 lymphoblastoid cell viability; series mostly up to 92.2 µM;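 note: cells exposed to compound for 24 h at 37 °C; 0% = DMSO only and full inhibition = tetraoctylammonium bromide control wells; nearly all actives have a fitted effect of over 70% in size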
Summary of the method: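 A lymphoblastoid cell line of human origin was treated with library compounds across a concentration series for 24 hours, and viable cell number was estimated from ATP-driven luciferase light output. Hill modeling gave AC50.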

[7] = Confirmation and Secondary Assay for Modulators of Hemoglobin Beta Chain Splicing at IVS2 705 locus (AID 930); conditions: HeLa EGFP-705 splicing reporter, GFP fluorescence, 48 h; series mostly up to 46.1 µM;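 note: HeLa cells stably expressing the EGFP-705 splicing reporter; GFP fluorescence per well restored by corrected splicing of the IVS2-705 intron in EGFP; % of control where 0% means no effect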
Summary of the method: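 HeLa cells stably carrying EGFP interrupted by mutant beta-globin intron 2 (IVS2-705) treated 2 days at 37C with compound; 500 nM antisense PNA as control. Correct splicing read as total peak GFP intensity per well by laser-scanning cytometry.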

[8] = MultiTox-Fluor Cytotoxicity Assay - LYMP1-001 - Dead Cells (AID 946); conditions: LYMP1-001 lymphoblastoid cells, dead-cell protease fluorescence; series mostly up to 92.2 µM;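 note: cells exposed to compound for 16 h; 0% = DMSO and 100% = tetraoctylammonium bromide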
Summary of the method: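 AC50 from Hill fit of concentration-response; data normalized to DMSO (basal) and 15 uM tetraoctylammonium bromide (100%). LYMP1-001 lymphoblastoid cells, 2500/well, 16 hr compound at 37 C; dead-cell protease fluorescence, Ex/Em 485/520.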

[9] = target: Cytochrome P450 2C19 (Homo sapiens) (UniProt P33261); assay: qHTS Assay for Inhibitors and Substrates of Cytochrome P450 2C19 (AID 899); conditions: recombinant CYP2C19, luciferin-H EGE luminescence; series mostly up to 57.1 µM; note: % is set by controls: 0 for no effect and ±100 for the full control effect; nearly all actives have a fitted effect of over 60% in size
Summary of the method: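 In 50mM KPO4, the reaction held 5nM enzyme and KM-level (10uM) Luciferin-H EGE; it ran 60 min at 37C after NADPH regeneration and a 10 min compound preincubation. Luminescence values were scaled to 57uM ketoconazole as complete inhibition.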

[10] = qHTS Assay for Identification of Small Molecule Antagonists for NFkB Signaling Pathway (AID 895; active = well fitted inhibition curve with a large enough effect in the signal ratio, with a control signal flat, not every such curve was filed as active; the % refers to the signal ratio; note: % is set by controls: 0 for no effect and ±100 for the full control effect); conditions: NFkB beta-lactamase reporter cells, FRET ratio 460/530, stimulated with 10 pM TNF alpha; series mostly up to 38.3 µM
Summary of the method: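 NFkB-bla ME-180 cervical carcinoma cells with beta-lactamase reporter under NFkB response element; compounds added, then TNF alpha at 10 pM final (EC50), 5 h at 37 C. LiveBLAzer substrate 2 h, room temperature; emission 460/530 nm at 405 nm excitation.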

Muscarinic acetylcholine receptor M1 (Rattus norvegicus), sequence (P08482 whole entry, looked up): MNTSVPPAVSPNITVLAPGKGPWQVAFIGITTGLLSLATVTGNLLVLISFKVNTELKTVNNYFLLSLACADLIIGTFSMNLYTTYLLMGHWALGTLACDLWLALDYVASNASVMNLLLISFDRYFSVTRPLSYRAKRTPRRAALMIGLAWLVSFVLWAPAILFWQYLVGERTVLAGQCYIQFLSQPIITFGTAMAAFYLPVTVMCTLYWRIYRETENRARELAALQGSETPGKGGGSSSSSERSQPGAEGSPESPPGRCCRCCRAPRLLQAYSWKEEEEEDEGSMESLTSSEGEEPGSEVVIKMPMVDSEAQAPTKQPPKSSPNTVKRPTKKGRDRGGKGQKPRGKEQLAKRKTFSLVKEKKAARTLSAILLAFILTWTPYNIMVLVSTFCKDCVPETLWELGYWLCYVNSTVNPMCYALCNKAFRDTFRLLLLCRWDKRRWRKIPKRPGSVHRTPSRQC
Cytochrome P450 2C19 (Homo sapiens), sequence (P33261 whole entry, looked up): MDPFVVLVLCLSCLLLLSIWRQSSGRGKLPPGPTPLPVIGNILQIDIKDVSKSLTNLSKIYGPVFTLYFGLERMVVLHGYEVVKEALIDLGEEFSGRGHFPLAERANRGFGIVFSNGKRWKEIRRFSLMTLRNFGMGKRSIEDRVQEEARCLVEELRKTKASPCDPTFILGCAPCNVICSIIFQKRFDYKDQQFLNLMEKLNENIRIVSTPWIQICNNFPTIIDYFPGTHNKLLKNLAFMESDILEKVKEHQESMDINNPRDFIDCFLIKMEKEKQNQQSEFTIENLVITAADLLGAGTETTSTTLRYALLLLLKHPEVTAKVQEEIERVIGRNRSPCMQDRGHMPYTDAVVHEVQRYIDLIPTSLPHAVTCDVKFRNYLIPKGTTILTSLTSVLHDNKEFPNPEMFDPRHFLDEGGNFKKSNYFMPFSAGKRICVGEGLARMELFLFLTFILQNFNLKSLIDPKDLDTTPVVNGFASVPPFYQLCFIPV
Pyruvate kinase (Leishmania mexicana), sequence (Q27686 2-499 E452W): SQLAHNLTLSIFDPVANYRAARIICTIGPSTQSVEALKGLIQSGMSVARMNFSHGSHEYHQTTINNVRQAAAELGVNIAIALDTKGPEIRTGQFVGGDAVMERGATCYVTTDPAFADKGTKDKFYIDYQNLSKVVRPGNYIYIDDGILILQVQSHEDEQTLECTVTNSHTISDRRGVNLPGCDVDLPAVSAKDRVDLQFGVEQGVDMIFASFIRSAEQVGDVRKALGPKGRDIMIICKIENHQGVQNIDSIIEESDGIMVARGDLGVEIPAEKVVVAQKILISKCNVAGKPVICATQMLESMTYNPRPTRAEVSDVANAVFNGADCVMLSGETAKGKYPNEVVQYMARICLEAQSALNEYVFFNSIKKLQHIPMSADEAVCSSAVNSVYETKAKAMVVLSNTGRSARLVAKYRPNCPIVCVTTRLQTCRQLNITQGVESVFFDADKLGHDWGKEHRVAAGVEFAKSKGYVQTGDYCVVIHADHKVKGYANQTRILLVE

With Cc1ccc(OC[C@H](O)[C@H](C)NC(C)C)c2c1CCC2 as the molecule, how does the outcome [1] read?
The outcome was “inactive”.

What about the outcome [2] of the same molecule?
The outcome was “inactive”.

And the outcome [3]?
Its outcome is “inactive”.

And the outcome [4]?
Its outcome is “inactive”.

Which results are given for O=C(O)CC(O)(CC(=O)O)C(=O)O?
outcome [5]: inactive; outcome [6]: inactive; outcome [7]: inactive; outcome [8]: inactive

For CN[C@H]1CC[C@@H](c2ccc(Cl)c(Cl)c2)c2ccccc21, which outcome [4] is on record?
Its outcome is “inactive”.

Which outcome [9] does the source give for COC1=CC(=O)C[C@@H](C)[C@@]12Oc1c(Cl)c(OC)cc(OC)c1C2=O here?
Its outcome is “inactive”.

For O=C(O)c1cc2ccccc2c(Cc2c(O)c(C(=O)O)cc3ccccc23)c1O, which activity, negative = inhibition [9] is on record?
Its activity, negative = inhibition is 1.36% [at 11.4 µM].

What does the source list for CCCCCCCCCCCCCCCC(=O)OC/C=C(C)/C=C/C=C(C)/C=C/C1=C(C)CCCC1(C)C?
outcome [5]: inactive; outcome [7]: inactive

Which outcome [6] does the source give for CCCCCCCCCC(=O)O here?
The outcome was “inactive”.

And the outcome [8]?
The outcome was “inactive”.

With NCCCC(=O)O as the molecule, how does the outcome [10] read?
The outcome was “inactive”.

What about the outcome [9] of the same molecule?
Its outcome is “inactive”.

And the outcome [5]?
The outcome was “inactive”.

And the outcome [1]?
Its outcome is “inactive”.

What about the outcome [7] of the same molecule?
The outcome was “inactive”.

And the outcome [2]?
The outcome was “inactive”.

What about the outcome [3] of the same molecule?
Its outcome is “inactive”.

And the outcome [4]?
Its outcome is “inactive”.

What does the source list for CN(C)Cc1ccccc1?
outcome [6]: inactive; outcome [8]: inactive

Which outcome [6] does the source give for C=Cc1ccccc1 here?
Its outcome is “inactive”.

What about the outcome [8] of the same molecule?
The outcome was “inactive”.

For C1CNCCN1, which outcome [5] is on record?
Its outcome is “inactive”.

What about the outcome [7] of the same molecule?
Its outcome is “inactive”.

For COC(C)=O, which outcome [6] is on record?
Its outcome is “inactive”.

And the outcome [8]?
The outcome was “inactive”.
